Screening results as filed in PubChem.
GPR151 activ: activators of human GPR151, primary screen, cell-based, PathHunter beta-arrestin, luminescence; G-protein coupled receptor 151 (Homo sapiens), Q8TDV0; PathHunter beta-arrestin GPR151 cells; activation, % at 11.2 µM; actives 1% (n = 650,000); AID 1508602, 2020; in the data active means activation above about 4.9%;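 further: 0% = median of compound wells and 100% = cells with positive control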
Target sequence (Q8TDV0 whole entry, looked up): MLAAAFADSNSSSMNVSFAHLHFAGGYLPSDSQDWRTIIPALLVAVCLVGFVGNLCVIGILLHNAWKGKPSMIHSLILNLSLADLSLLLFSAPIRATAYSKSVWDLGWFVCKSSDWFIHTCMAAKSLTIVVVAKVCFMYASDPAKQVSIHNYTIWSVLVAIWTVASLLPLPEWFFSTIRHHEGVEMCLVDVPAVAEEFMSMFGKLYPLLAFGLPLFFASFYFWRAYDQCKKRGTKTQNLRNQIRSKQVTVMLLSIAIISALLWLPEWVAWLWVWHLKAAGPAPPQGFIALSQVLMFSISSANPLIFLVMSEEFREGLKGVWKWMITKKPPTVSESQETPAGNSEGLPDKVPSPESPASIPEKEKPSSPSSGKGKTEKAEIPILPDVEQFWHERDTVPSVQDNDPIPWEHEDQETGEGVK
TEAD-YAP inh: TEAD-YAP interaction inhibition, primary screen, TEAD-YAP interaction inhibitor project, luminescence, HEK-TIYL cells. TEAD-Gal4/YAP UAS-luciferase luminescence. inhibition, % at 9.12 µM. actives 1.4% (n = 640,000); in the data active means inhibition above about 32%;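 further: 0% = median of test compound wells and 100% = reference inhibitor wells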
FBW7 activator: FBW7 E3 ligase activators, primary screen, biochemical, AlphaScreen, human; F-box/WD repeat-containing protein 7 (Homo sapiens), Q969H0; AlphaScreen FBW7–phospho-cyclin E peptide binding, activator screen; normalized activity (activation), % at 26.1 µM; actives 0.13% (n = 650,000); in the data active means normalized activity above about 1.9%;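 further: purified mutant Fbw7 with reduced substrate affinity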
MITF inh: MITF inhibitors, primary screen, biochemical, AlphaScreen, human. Microphthalmia-associated transcription factor (Homo sapiens), O75030. AlphaScreen MITF homodimerization, bead proximity signal. inhibition, % at 2.6 µM. actives 0.91% (n = 650,000). AID 1259374, 2018; in the data active means inhibition above about 50%;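 further: 0% = vehicle wells with protein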
MITF inh conf: MITF inhibitors, retest of hits, confirmation, biochemical, AlphaScreen, triplicate | AlphaScreen MITF homodimerization, biotin/His-MITF beads | actives 16% (n = 4,700) | shares compounds with MITF inh | inhibition, % at 2.6 µM;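 active means inhibition above a cutoff derived from the DMSO control wells, cut at about 28% in these data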;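 further: 0% = MITF dimer wells with DMSO only; inhibitors lower the bead chemiluminescence by keeping MITF from dimerizing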
AS interf ctr: AlphaScreen optical interference compounds, counter-screen for MITF inhibitor project, biochemical, triplicate; shares compounds with MITF inh; LysRS AlphaScreen counterscreen, signal interference; inhibition, % at 2.6 µM; actives 7.6% (n = 4,700);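 active means inhibition above a cutoff derived from the DMSO control wells, cut at about 30% in these data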
* = called active by the depositor; / = not tested or not shown. Rows were chosen to be rich in hits. Some 3.4% of all compounds tested hit in one or more screens of this group.

SMILES	GPR151 activ	TEAD-YAP inh	FBW7 activator	MITF inh	MITF inh conf	AS interf ctr
COc1ccc(-c2cc(C(F)(F)F)nc(S(=O)(=O)CCCC(=O)Nc3ccc(F)c(Cl)c3)n2)cc1OC	0	1	0	76*	-6	6
Cc1ccc(C)c(NC(=O)C(=O)NCCN(C)C)c1	1	7	0	-13	/	/
COc1ccc(COCC(O)CNCCCn2ccnc2)cc1 (stereo not drawn)	-4	-1	0	83*	8	-10
COc1ccccc1C(NC(C)=O)c1cc(Cl)c2cccnc2c1O (stereo not drawn)	0	3	0	3	/	/
CN(CC(=O)Nc1c2c(nc3ccccc13)N(C)CC2)Cc1ccccc1	4	22	0	65*	-6	-7
O=C(Nc1ccc(F)c([N+](=O)[O-])c1)c1oc(=O)c2ccccc2c1-c1ccccc1	0	2	0	16	/	/
O=[N+]([O-])c1cccc(CN2CCC(N3CCCCC3)CC2)c1	-1	-38	0	57*	-14	-5
COc1ccc(C2CC(=O)C3=C(C2)NC(C)=C(C(=O)OC(C)C)C3c2ccccc2OC)cc1OC (stereo not drawn)	-1	1	1	14	/	/
Cc1cccc(N2C(=O)CSC2c2ccc(C3SCC(=O)N3c3cccc(C)c3)cc2)c1 (stereo not drawn)	-1	9	0	8	/	/
COC(=O)c1ccc(Cn2cnc(-c3ccc(C)cc3)cc2=O)o1	2	-7	0	-10	/	/
CCN(Cc1ccccc1)C(=O)C1CCN(Cc2cccc(OC)c2)CC1	-2	-4	0	52*	12	8
c1ccc(-c2noc(-c3cccc4ccccc34)n2)nc1	-5	29	0	11	/	/
NC(=O)c1oc2ccccc2c1NC(=O)c1sc2ccccc2c1Cl	0	5	0	58*	8	6
Cc1sc(NC(=O)CN(Cc2ccc(F)cc2)C(=O)C(C)(C)C)c(C(N)=O)c1C	1	7	0	68*	8	13
O=[N+]([O-])c1ccccc1S(=O)(=O)N1CCN(C2CCCCC2)CC1	-1	0	0	51*	10	17
O=[N+]([O-])c1ccccc1CN1CCCC1	1	-8	0	14	/	/
CCOC(=O)c1c(-c2ccc(OC)c(OC)c2)csc1NC(=O)CCN1CCN(C)CC1	-1	5	0	81*	-5	3
Cc1cc(NC2CCN(Cc3ccccc3)CC2)nc(-c2cccs2)n1	2	7	0	10	/	/
O=[N+]([O-])c1ccc(O)c2ncccc12	0	6	0	73*	83*	101*
O=C(NN1C(=O)CSC1=S)c1ccccc1Cl	-1	-8	0	-10	/	/
O=C(c1cccs1)N1N=C(c2ccc(Br)cc2)CC1c1ccccc1Cl (stereo not drawn)	1	0	0	-1	/	/
Cc1ccc(NC(=O)COC(=O)CN2CSCC2=O)cc1C	-1	1	0	-7	/	/
Cc1cc(=O)[nH]c(N2CCN(C(=O)Nc3ccc(F)cc3)CC2)n1	1	1	0	-6	/	/
CC1CN(CCOCCOc2ccccc2-c2ccccc2)CC(C)O1 (stereo not drawn)	2	-9	0	72*	17	30
COc1ccc(NC(=O)C2(N(Cc3ccco3)C(=O)Cc3nc(N)n[nH]3)CCCCC2)cc1	-2	-8	0	23	/	/
SMILES	GPR151 activ	TEAD-YAP inh	FBW7 activator	MITF inh	MITF inh conf	AS interf ctr
CC(=O)N(C1=C(N(C)C)C(=O)c2ccccc2C1=O)c1cccc(Cl)c1	-5	93*	-1	24	/	/
O=C(O)c1ccc(/C=N/NC(=O)c2cc(-c3cccs3)[nH]n2)cc1	1	-5	0	11	/	/
O=[N+]([O-])c1cccc(CN2CCN(C3CC4CCC3C4)CC2)c1 (stereo not drawn)	1	4	0	57*	27	17
Cc1ccc(C(=O)N/C(=C\c2ccco2)C(=O)NCCN2CCCCC2)cc1C	-1	-5	1	58*	0	-8
CC1CCN(c2ncnc3c2cnn3-c2ccc(Cl)cc2)CC1	1	20	0	4	/	/
CCCCNCCOCCOc1cccc(Cl)c1	1	6	0	80*	5	6
Cc1ccccc1NC(=O)CN1CCN(CC(=O)c2ccco2)CC1	0	1	0	59*	27	19
COc1ccc(CCNC(N)=S)cc1OC	0	-6	0	63*	6	-1
CC(=O)NC(CC(C)C)c1nnc2n1CCN(Cc1ccc(C#CC(C)(C)O)cc1)CC2 (stereo not drawn)	-1	5	0	11	/	/
CN(C)CCCN(CCCN(C)C)Cc1cccc(C(F)(F)F)c1	2	6	0	57*	-6	-4
CSc1ccc(CN(CCO)Cc2ccccc2)cc1	2	13	1	35	/	/
COc1ccc(C2(C(=O)Nc3ccc(C(=O)Nc4ccc(F)cc4)cc3)CCOCC2)cc1	-1	-3	0	16	/	/
Cc1cc(C2C=Nn3nnnc3N2)cc(C)c1O (stereo not drawn)	0	8	0	-4	/	/
O=C(CSc1c[nH]c2ccccc12)Nc1cc(C(F)(F)F)ccc1Cl	0	6	0	12	/	/
COc1cccc(CN2CCCC(C(=O)N3CCc4ccccc4C3)C2)c1 (stereo not drawn)	1	13	0	60*	8	14
COc1ccc(C(=O)N2CCN(Cc3cccc4ccccc34)CC2)cc1	3	7	0	59*	6	-4
COc1ccccc1CN1CCN(Cc2cccc3ccccc23)CC1	-2	7	0	85*	4	12
CCc1ccc(CN2CCN(C3CCC(C)CC3)CC2)cc1 (stereo not drawn)	0	-4	0	69*	0	5
Cc1ccc(Sc2c(C)nn(C(=O)c3ccc(F)cc3)c2C)cc1	-1	0	0	6	/	/
CC1=CC(C)(C)NC(=S)N1c1ccc(Cl)cc1	1	6	0	15	/	/
Cc1nc2ccccn2c1-c1nnco1	1	-2	0	-14	/	/
Cn1cnnc1SCc1ccccc1F	0	2	1	21	/	/
CCOC(=O)c1cc(CC)sc1NC(=O)c1cc([N+](=O)[O-])ccc1Cl	3	6	0	60*	5	7
CN1CCC(N(C)CC(O)COCc2ccccc2F)CC1 (stereo not drawn)	0	8	1	17	/	/
O=C(NCc1ccco1)Nc1c[nH]c2cccnc2c1=O	-1	-4	-1	59*	81*	87*
